Anthrax LT inh: qHTS Assay for Anthrax Lethal Toxin Internalization | Cells, anthrax lethal toxin internalization, FRET ratio (460/530) | Potency, µM (top dose mostly 40 µM), for inactives: top-dose activity change, negative = inhibition, actives largely listed as inhibitors | 0.67% of 70,000 active; also: % is scaled to controls: 0 for no effect and ±100 for the full control effect; nearly all actives have a fitted effect of over 50% in size
AmpC nodet inh: Promiscuous and Specific Inhibitors of AmpC Beta-Lactamase (assay without detergent) | P00811 | AmpC nitrocefin hydrolysis, absorbance 480 nm, no detergent | Potency, µM (doses to about 28.7 µM), for inactives: at the top dose activity change, negative = inhibition | 1.8% of 71,000 active | AID 585, 2007; also: % of control where 0% means no effect
Target sequence (P00811 whole entry, looked up): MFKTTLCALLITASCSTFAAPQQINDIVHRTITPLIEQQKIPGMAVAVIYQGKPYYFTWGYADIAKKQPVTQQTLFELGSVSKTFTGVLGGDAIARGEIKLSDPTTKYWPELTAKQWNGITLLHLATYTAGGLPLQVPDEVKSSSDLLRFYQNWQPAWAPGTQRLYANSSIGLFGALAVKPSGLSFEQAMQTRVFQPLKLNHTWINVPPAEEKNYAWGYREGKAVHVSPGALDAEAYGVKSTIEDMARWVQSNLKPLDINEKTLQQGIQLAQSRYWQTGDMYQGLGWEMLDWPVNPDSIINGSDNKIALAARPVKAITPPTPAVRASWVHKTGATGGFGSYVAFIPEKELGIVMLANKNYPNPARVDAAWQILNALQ
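AmpC in 20 mM phosphate buffer pH 7.0 was preincubated 15 min at room temperature with compounds. Nitrocefin (800 uM stock) was then added and hydrolysis followed at 480 nm every 20 s for 4 min.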
AmpC det inh: Promiscuous and Specific Inhibitors of AmpC Beta-Lactamase (assay with detergent) | P00811 | purified AmpC, nitrocefin hydrolysis with detergent | Potency, µM (series often up to 28.7 µM), for inactives: at the highest dose activity change, negative = inhibition | 0.09% of 71,000 active | AID 584, 2007; active = well fitted curve in the direction sought with a large enough effect; inconclusive = small, poorly fitted or top-dose-only effect; also: % is scaled to controls: 0 for no effect and ±100 for the full control effect
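E. coli AmpC (5.3 nM) in 20 mM phosphate pH 7.0 with 0.01% Triton X-100, preincubated 15 min RT with compound; nitrocefin (2 uL of 800 uM stock) hydrolysis followed by 480 nm absorbance every 20 s over 4 min.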
SmPrx2 inh: Schistosoma Mansoni Peroxiredoxins (Prx2); Schistosoma mansoni peroxiredoxin 2 (Prx2); S. mansoni Prx2 activity coupled to TGR/GSH (TGR is thioredoxin glutathione reductase), NADPH fluorescence loss, qHTS; Potency, µM; 0.07% of 65,000 active; AID 448, 2006
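Prx2 inhibition was measured as reduced NADPH consumption when electrons flowed from NADPH through TGR and glutathione to Prx2 and H2O2. Plates were read kinetically over 8 min; enzyme reagents were held at 4 deg C during dispensing.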
The depositor's hits bear a star; i = inactive; ? = inconclusive; · = no result shown; ! = not active in a repeat; [ ] = remark or other dose. Only some compounds are listed: those with a hit (about 2.6% of all), similar ones and a draw of the others. Unless noted, calls follow the shape of the full dose curve. Potency is read from the fitted curve at half-maximal effect.

SMILES	Anthrax LT inh	AmpC nodet inh	AmpC det inh	SmPrx2 inh
CC(C)CC(=O)N1CCN(Cc2cccc(F)c2)CC1	-2%	46%	14%	·
CCOC(=O)N1CCN(S(=O)(=O)c2ccc(C)c(C)c2C)CC1	17%	63%	-9%	>57
COC(=O)[C@@]1(Cc2ccc(OC)cc2)[C@H]2c3cc(C(=O)N(C)C)n(Cc4cc(C)n(C)n4)c3C[C@H]2CN1C(=O)c1ccccc1	-1%	164%	1%	>57
N#Cc1ccccc1Cn1c(=O)n(Cc2ccc(C(=O)NCc3ccco3)cc2)c(=O)c2sccc21	12%	4µM*[single pt active]	9%	·
Cn1c(=O)c2cc(S(=O)(=O)NC(C(=O)NCc3cccnc3)c3ccccc3)ccc2n(C)c1=O (stereo unspecified)	-7%	4µM*[single pt active]	14%	>57
CCCn1c(C)c(C(=O)c2ccc3ccccc3c2)c2ccccc21	13µM*	19%	-5%	>26
Cc1cc(NC(=O)c2noc3c2CCc2ccccc2-3)n(-c2ccccc2)n1	-11%	2.5µM*[single pt active]	12%	>57
CCOC(=O)Nc1ccc2c(c1)N(C(=O)OCCN(C)C)c1ccccc1CC2	-12%	4µM*[single pt active]	9%	>57
O=C(NC1CCCCC1)N1CCC(n2c(=O)[nH]c3ccccc32)CC1	-14%	3.2µM*[single pt active]	18%	>57
CC(C)(C)OC(=O)N[C@@H](Cc1ccccc1)c1nnc(SCC(=O)O)o1	?	-4%	12%	>57
C[C@H]1/C=C\CC(=O)OC[C@H](C)C(=O)N2CCC[C@@H]2C(=O)OC1	-9%[8 µM]	·	·	·
Cc1ccn2cc(C(=O)Nc3ccccc3N3CCOCC3)nc2c1	?	38%	-3%	>57
CCOC(=O)c1ccc(NC(=O)c2ccc(C)c(S(=O)(=O)N3CCOCC3)c2)cc1	13µM*	80%	-1%	?
O=C1c2cc([N+](=O)[O-])ccc2-c2ccc3c4ccc5c6c(ccc(c7ccc1c2c73)c64)C(=O)c1cc([N+](=O)[O-])ccc1-5	-2%[8 µM]	2.5µM*	-11%[5.75 µM]	>57
CCCC1C(c2ccco2)NC(c2ccco2)CC1(C)O (stereo unspecified)	10µM*	-10%	-3%	>57
CN1CCN(CCCN2c3ccccc3Sc3ccc(C(F)(F)F)cc32)CC1	10µM*!	29%[5.75 µM]	0%[5.75 µM]	>57
Cc1nc2ccc(S(=O)(=O)NC(CC(C)C)C(=O)O)cc2s1 (stereo unspecified)	-5%	1%	9%	>57
CN(Cc1ccccc1)c1oc(-c2ccco2)nc1C#N	10µM*	6%	-1%	>57
CCOC(=O)N1CCN(c2c(-c3ccc(C)c(C)c3)c(=O)c2=O)CC1	7%	14%	-1%	>57
O=C(CCCCCN1C(=O)C2C3C=CC(C3)C2C1=O)Nc1nccs1 (stereo unspecified)	12%	2µM*[single pt active]	12%	>57
Cn1c(=O)c2c(nc(NCCNc3nc4c(c(=O)n(C)c(=O)n4C)n3C)n2C)n(C)c1=O	-11%[8 µM]	1%[5.75 µM]	12%[5.75 µM]	>57
Fc1cccc2sc(Nc3nnc(-c4ccccc4)o3)nc12	-2%	13µM*[single pt active]	-1%	>57
COc1cccc(Cn2c(=O)c(-c3cccs3)nc3cnc(N(C)C)nc32)c1	?	-12%	-3%	>57
Nc1nc(SCc2ccccc2)ns1	?	-17%	-4%	>57
COc1ccc2[nH]cc(CCNc3ncnc4ccc(-c5cccnc5)cc34)c2c1	-10%	0%	9%	>57
SMILES	Anthrax LT inh	AmpC nodet inh	AmpC det inh	SmPrx2 inh
NC(=O)c1ncn([C@@H]2O[C@@H](CO)[C@@H](O)[C@H]2O)c1O	6%	-6%	-1%	>57
O=C(c1ccc(N2CCCCS2(=O)=O)cc1)N1CCN(c2ccc(N3CCOCC3)nn2)CC1	-10%	4µM*[single pt active]	12%	>57
CN(c1ccccc1)S(=O)(=O)c1ccc(C(=O)Nc2nnc(-c3ccc(F)cc3)o2)cc1	0%	10µM*	-8%	>57
COC(C)=O	3%	6%	10%	·
COC(=O)[C@@]1(Cc2ccc(OC)cc2)[C@@H]2[C@@H](CC(=O)[C@H]2CC(=O)C(=O)N2CCCC2)CN1C(=O)c1ccccc1	?	166%	-1%	>57
Cc1ccc(-c2csc(N3CCC(C(N)=O)(N4CCCCC4)CC3)n2)cc1	-2%	4µM*[single pt active]	14%	>57
O=c1c(O)c(-c2ccc(O)cc2)oc2ccc(O)cc12	-20%	16µM*[single pt active]	-2%	i
COc1ccc(NC(=O)N2CCCC3(CCN(C(=O)c4c(C)noc4C)CC3)C2)cc1	-12%	9%	0%	>57
Cc1ccc(CNc2ccc(N3CCOCC3)cc2)s1	-12%	39%	-5%	>57
CCOC(=O)CSc1nnc(Cn2c(=O)sc3ccccc32)n1C	1%	8%	5%	>57
Cc1ccn2cc(C(=O)Nc3ccc4c(c3)OCCO4)nc2c1	7.9µM*	10%	-4%	>57
COc1cc(O)c2c(O)c3c(c4c2c1[C@@]1(C4)C(C)=CCCC1(C)C)[C@H](O)[C@@]1(O)CC(=O)C(C(N)=O)=C(O)[C@]1(O)C3=O	?	-6%[5.75 µM]	-4%[5.75 µM]	>57
Cc1ccccc1-c1nc(CN2CCC(C(=O)NCCCN3CC(C)CC(C)C3)CC2)c(C)o1 (stereo unspecified)	2.5µM*	34%	-3%	>57
Cc1ccc(S(=O)(=O)Nc2ccc3nc(N)sc3c2)cc1	-21%	10µM*	2%	>57
O=C(NCc1ccccc1Cl)C1CCN(C(=O)c2sccc2-n2cccc2)CC1	13µM*	25%	4%	>57
O=c1c(-c2ccc(Cl)cc2)coc2c(CN3CCOCC3)c(O)ccc12	6.3µM*	-5%	9%	·
N=C(N)SCCCN	2%[8 µM]	4%[5.75 µM]	-2%[5.75 µM]	>57
Nc1nc(N)nc(CCCc2nc(N)nc(N)n2)n1	-9%[8 µM]	2%[5.75 µM]	0%[5.75 µM]	>57
O=[As](O)(O)c1ccc(Cc2ccc([As](=O)(O)O)cc2)cc1	?	12%[5.75 µM]	-2%[5.75 µM]	0.17*
CC(C)(C)CNCCO	-6%[8 µM]	0%[5.75 µM]	-1%[5.75 µM]	>57
CCCCCCCCCCCCCCCCCCNC(=O)OC[C@@H](COP(=O)([O-])OCC[n+]1ccsc1)OC	-1%	31%	-3%	>57
C[C@H]1CC[C@]2(NC1)O[C@@H]1C[C@@H]3[C@@H]4CC=C5C[C@H](O)CC[C@@]5(C)[C@H]4CC[C@@]3(C)[C@H]1[C@@H]2C	18%	0%	0%	>57
Cc1cccc(N2CSC3=C(C#N)C(c4ccc(C)o4)CC(=O)N3C2)c1 (stereo unspecified)	·	16µM*	-11%	>57
CCCCNC(=O)CS(=O)Cc1nc(-c2ccc(C)cc2)oc1C (stereo unspecified)	-2%	4µM*[single pt active]	12%	>57
CCOc1ccccc1N1CSC2=C(C#N)C(c3c(OC)ccc4ccccc34)CC(=O)N2C1 (stereo unspecified)	?	2.5µM*[single pt active]	12%	>57
Cc1cc(C)c(OCC(=O)Nc2ccccc2N2CCOCC2)c(C)c1	?	22%	0%	>57
Cc1c(NC(=O)c2noc3c2CCc2ccccc2-3)c(=O)n(-c2ccccc2)n1C	-14%	4µM*[single pt active]	10%	>57

Source: PubChem BioAssay (National Center for Advancing Translational Sciences (NCATS))
